SMN2 splice enh: increases expression of the SMN2 splice variant | Potency, µM (top dose mostly 46.1 µM), for inactives: top-dose activity change, positive = activation, most hits filed as activators | HEK293 SMN2-luciferase splicing reporter, luminescence, 30-36 h | AID 1458 | 210,000 tested, 2.8% active; note: % of control where 0% means no effect; nearly all actives have a fitted effect of over 55% in size
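HEK293 cells carry an SMN2 […]–luciferase reporter in which exon 7 inclusion puts luciferase in frame. Cells were plated 10-12 h before compound addition, then incubated 30-36 h at 37C. ONE-Glo luminescence was read; sodium butyrate at 4.5 mM final served as control.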
KinaseGlo FLuc: Kinase-Glo luciferase inhibition (counter-screen). Q27757. Kinase-Glo luciferase, ATP luminescence, 8 min. Potency, µM (series often up to 38.3 µM), for the others: top-dose activity change, negative = inhibition, hits mostly inhibitors. 200,000 tested, 0.28% active. AID 1379; note: % is set by controls: 0 for no effect and ±100 for the full control effect; nearly all actives have a fitted effect of over 60% in size
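Compounds were added to a substrate mix at pH 7.2 (50 mM imidazole, 10 uM ATP, within the enzyme's linear range), followed by Kinase-Glo detection reagent; luminescence was measured after 8 minutes at ambient temperature.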
NPC1 promoter act: activators of NPC1 promoter; Potency, µM (top dose mostly 9.22 µM), inactives show at the highest dose activation, hits mostly activators; AID 485313; 320,000 tested, 2.4% active; Huh7 NPC1 promoter luciferase reporter, 24 h; note: % of control where 0% means no effect; nearly all actives have a fitted effect of over 60% in size
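Quantitative HTS used a cell-based reporter: Huh7 cells stably bearing the NPC1 promoter upstream of luciferase were treated with compounds for 24 h, and promoter activation was read as luminescence.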
ELG1 genotoxic: induces genotoxicity in HEK293T cells with luciferase-tagged ELG1. HEK293T ELG1-luciferase reporter, luminescence, 16 h. Potency, µM (titrated, usually from 46 µM), for the others: at the highest dose activity change, positive = activation, most hits filed as activators. 330,000 tested, 1.3% active; note: % of control where 0% means no effect; nearly all actives have a fitted effect of over 60% in size
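After overnight (16 hr) compound treatment at 37 °C, ELG1-luciferase HEK293T cells were lysed with ONE-Glo; luminescence quantified 30 min later at room temperature.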
FLuc counter: firefly luciferase modulation, counter-screen for miR-21 project. purified FLuc, Km substrates, luminescence inhibition. Potency, µM (top dose mostly 57.5 µM), for inactives: at the highest dose activity change, negative = inhibition, most hits filed as inhibitors. 360,000 tested, 6.9% active;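 note: plate controls were vehicle for no effect and reference inhibitor for full effect; nearly all actives have a fitted effect of over 55% in size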
Target sequence (P08659 whole entry, looked up): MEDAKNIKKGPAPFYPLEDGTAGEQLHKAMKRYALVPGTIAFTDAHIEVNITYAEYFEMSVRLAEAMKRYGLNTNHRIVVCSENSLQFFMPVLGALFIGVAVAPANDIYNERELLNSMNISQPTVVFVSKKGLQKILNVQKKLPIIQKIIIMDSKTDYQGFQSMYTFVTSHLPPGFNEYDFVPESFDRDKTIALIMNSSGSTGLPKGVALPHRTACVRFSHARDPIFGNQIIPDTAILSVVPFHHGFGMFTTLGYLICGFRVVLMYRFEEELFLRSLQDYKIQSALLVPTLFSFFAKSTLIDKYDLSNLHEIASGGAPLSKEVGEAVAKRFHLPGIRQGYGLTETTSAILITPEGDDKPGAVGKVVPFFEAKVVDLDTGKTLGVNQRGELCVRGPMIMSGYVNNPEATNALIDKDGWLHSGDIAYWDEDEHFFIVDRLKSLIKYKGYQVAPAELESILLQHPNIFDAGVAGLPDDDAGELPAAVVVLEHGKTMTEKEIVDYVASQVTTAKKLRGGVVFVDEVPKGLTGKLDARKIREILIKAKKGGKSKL
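Biochemical qHTS of compounds, final roughly 60 µM downward over six points, against 10 nM purified firefly luciferase using Km concentrations of substrates (10 uM D-luciferin, 10 uM ATP) in Tris acetate pH 7.5 buffer; luminescence output.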
Rab9 prom act: activators of Rab9 promoter | 320,000 tested, 2.8% active | Potency, µM (series often up to 9.22 µM), inactives show top-dose activation, negative = inhibition, usual class: activators | Huh7 Rab9 promoter-luciferase reporter, luminescence, 24 h; note: % of control where 0% means no effect; nearly all actives have a fitted effect of over 60% in size
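Luminescence read-out: Huh7 cells stably expressing Rab9-luciferase, treated 24 h with compound at 37 °C, then lysed with luciferase reagent for 10 min at ambient before reading.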
Active calls of the source: *; ? = inconclusive; / = no result given; [ ] = remark or other dose. Sampled rows, rich in hits. Any-hit rate of the full collection: about 7.5%. Calls come from the whole dose curve; as a rule, active = well fitted curve in the direction sought with a large enough effect; inconclusive = small, poorly fitted or top-dose-only effect, or another doubt; inactive = no such curve, though single readings can be large; an effect the other way counts as inactive or inconclusive. Potency is the fitted concentration of half-maximal effect.

SMILES	SMN2 splice enh	KinaseGlo FLuc	NPC1 promoter act	ELG1 genotoxic	FLuc counter	Rab9 prom act
O=C(N/N=C/c1ccc2c(c1)OCO2)c1cc(-c2ccncc2)nc2ccccc12	-26.3%	-10.7%	-18.5%	4.4%	12µM*	-22.5%
CCN1CCN(Cc2c(O)ccc3c2O/C(=C\c2ccccc2)C3=O)CC1	4.3%	0.4%	-2.7%	-5.7%	-1.1%	-2.6%
CCc1ccc2nc(NC(=O)c3ccc(N4C(=O)CCC4=O)cc3)sc2c1	/	/	22.7%	8.0%	8.49µM*	23.6%
COc1ccc(/C=C/C(=O)NC(=S)Nc2ccc(Br)cn2)cc1	/	/	16.8%	14.8%	-15.1%	18.5%
COc1ccc(/C=N/NC2=NCCCCC2)cc1	-3.3%	-0.9%	2.2%	?	?	?
Cc1cc(C)c2c(=O)cc(C(=O)Nc3ccc(S(=O)(=O)N(C)Cc4ccccc4)cc3)oc2c1	9.8%	/	/	/	3.8%	/
COc1nccnc1NS(=O)(=O)c1ccc(N=Cc2c(C)[nH]n(-c3ccc(C)c(C)c3)c2=O)cc1	-19.0%	10µM*	3.0%	12.4%	15.1µM*	15.2%
Cc1ccc(N/N=C2\CS(=O)(=O)N(C)c3ccsc32)cc1	0.891µM*	-1.8%	3.55µM*	16.5%	12µM*	?
Cc1cccc(NC(=O)C2CCCN(S(=O)(=O)c3cnc[nH]3)C2)c1C (centres undefined)	2.2%	/	/	/	-3.9%	/
Cc1ccc(C(=O)N/N=C\c2ccc3c(c2)OCO3)cn1	/	/	0.7%	6.5%	16.9µM*	3.0%
COc1cccc(CNC(=O)C2CCC(CNS(=O)(=O)c3ccc4c(c3)CCCC(=O)N4)CC2)c1 (centres undefined)	/	/	/	/	4.4%	/
Cc1ccc(Cn2nc(C)cc2C(=O)Nc2ccc(Cl)cc2)cc1	/	/	14.5%	3.2%	?	9.2%
COCC(=O)Nc1ccc(C(C)C)cc1	?	-6.5%	26.9%	?	23.9µM*	26.4%
COc1ccccc1CNc1ncnc2c1nc1n2CCCC1	?	/	/	/	3.4%	/
COc1ccc(NC(=S)Nc2cccnc2)c(OC)c1	15.3%	1.4%	-0.7%	8.5%	-8.4%	1.3%
COc1ccc(C(=O)CSc2nccn2C)c(OC)c1	/	/	3.98µM*	?	13.5µM*	3.55µM*
O=C(Nc1ccc(Cl)cn1)c1cccc(S(=O)(=O)N2CCCC2)c1	/	/	1.6%	-8.3%	0.7%	12.3%
CC1=NN(c2nc(-c3ccc(C)cc3)cs2)C(=O)C1N=Nc1ccccc1O (centres undefined)	/	-1.7%	-37.7%	-8.5%	10.7µM*	-52.3%
COc1ccccc1-c1ccc(NC2CCCC2)nn1	11.2µM*	-5.2%	26.4%	?	13.5µM*	?
CCc1nnc(NC(=O)/C=C/c2cccs2)s1	?	1.1%	?	23.1µM*	-15.8%	3.55µM*
Cc1ccc(OCC(=O)O/N=C(\N)c2ccccn2)cc1C	/	/	2.24µM*	8.2µM*	12µM*	?
Cc1ccc2nc(SC(C)C(=O)NC3CCCC3)[nH]c2c1 (centres undefined)	/	/	/	-5.0%	/	/
CC[C@@H]1C=C(C(=O)O)[C@H](c2ccc(Br)cc2)N1S(=O)(=O)c1ccc(C)cc1	/	/	/	-0.6%	/	/
CC(Sc1nc2ccccc2n1C)C(=O)Nc1ccc(N2CCOCC2)cc1 (centres undefined)	-17.0%	-2.5%	-1.5%	21.1%	16.9µM*	-2.2%
O=C(NCc1ccccn1)c1cc(-c2ccc(Cl)cc2)nc2ccccc12	16.0%	-1.7%	3.1%	-5.5%	5.36µM*	-0.6%
Brc1ccccc1-n1nnc(-c2nccs2)n1	/	/	2.51µM*	8.2µM*	7.57µM*	1.41µM*
COc1cccc(-c2cc(NCc3cccs3)ncn2)c1	8.91µM*	-12.9%	/	/	/	/
O=S(=O)(Nc1ccccc1)c1ccc(-c2csnn2)cc1	/	/	-4.3%	-4.9%	-1.8%	1.1%
O=C(COCC(=O)N/N=C/c1ccc(F)cc1)N/N=C/c1ccc(F)cc1	9.7%	-2.5%	-0.1%	4.4%	8.49µM*	1.9%
